Assay outcomes: PubChem, Johns Hopkins Ion Channel Center
The list is not random: actives were taken first. Their share in the collection is about 1.6%.
KCNQ2 enhance – KCNQ2 (rat) channel potentiation. CHO-K1 KCNQ2, FluxOR thallium flux fluorescence; stronger effect = higher value. O88943. AID 2239. B-score at 10 µM. hit rate 0.54% among 310,000;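 active = fluorescence ratio B-score at least 3 SD of library B-scores, with initial fluorescence B-score within 3 of them, cut at about 5.3 in these data; same plate scores as AID 2156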;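 note: B-score of peak minus minimum over baseline fluorescence ratio after K+ and Tl+ stimulus; positive B-score means potentiation of KCNQ2 with more thallium influx and brighter signal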
KCNQ2 block – KCNQ2 (rat) channel inhibition. O88943. CHO-K1 KCNQ2, FluxOR thallium flux, 20 min; stronger effect = lower value. B-score at 10 µM. hit rate 1.1% among 310,000. AID 2156;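 active = fluorescence ratio B-score at most minus 3 library SDs, with starting brightness B-score within 2 library SDs, cut at about -5.5 in these data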
Hits are given with their value; – = inactive; · = no result shown.

SMILES | KCNQ2 enhance | KCNQ2 block
CC[C@H]1CC2CN3CCc4c([nH]c5c([C@H]6C[C@H]7[C@H](CC)CN(C)[C@@H](Cc8c6[nH]c6ccccc86)[C@H]7C(=O)OC)c(OC)ccc45)C(C(=O)OC)(C2)C13 | – | -7.51
Cc1ccc(N=Cc2cc(Cl)cc(Cl)c2O)nc1 | 12 | –
CC1CCCCN1S(=O)(=O)Cc1ccccc1Cl (stereo unspecified) | · | –
CCN1CCN(c2ccc(S(=O)(=O)N3CCCCC3)cc2NC(=O)c2cccc(C(F)(F)F)c2)CC1 | · | –
CC1CCc2c(sc(NC(=O)c3cccs3)c2C(=O)O)C1 (stereo unspecified) | – | –
O=C(N/N=C/c1cccc([N+](=O)[O-])c1O)c1cccs1 | 6 | –
COCCN1CC(C(=O)NCc2ncccc2C)CCC1=O (stereo unspecified) | · | –
O=C(CSc1nnc(COc2ccc(F)cc2)o1)N1c2ccccc2CCc2ccccc21 | – | -6.6
COc1ccc(/C(C)=N/NC(=O)c2ccccc2OCc2ccccc2)c(OC)c1 | · | –
O=C(C1=C[C@H](C2CC2)C[C@H](OCCCCO)O1)N1CCOCC1 | – | –
COC(=O)C1=C(C)N(c2cccc(C)c2)C(=O)/C1=C\c1cccs1 | – | -6.71
CC(C)C(c1nnnn1C1CCCCC1)N1CCc2ccccc21 (stereo unspecified) | · | –
COC(=O)c1c(NC(=O)C2CC=CCC2C(=O)O)sc2c1CCCCC2 (stereo unspecified) | – | –
COC(=O)c1cn(NC(=O)Cc2ccc(Cl)cc2)c(=O)c2ccccc12 | 18 | –
O=C(O)C1=C[C@@H](c2coc3ccccc3c2=O)C[C@@H](OCCCCO)O1 | – | –
CCN1CCN(C(=O)c2cn(CCOC)c(=O)c3c2c2ccccc2n3C)CC1 | – | –
O=C1[C@@H]2Cc3c([nH]c4ccccc34)CN2C(=O)CN1CCCO | – | –
Cc1ccc(N2CC(C(=O)Nc3ccc(S(=O)(=O)NCC4CCCO4)cc3)CC2=O)cc1C (stereo unspecified) | – | –
O=C(CN1C2=NCCCN2c2ccccc21)c1ccc([N+](=O)[O-])cc1 | – | –
COc1ccccc1CNC(=O)CSc1ccc(Br)cc1 | · | –
Cc1[nH]n(-c2ccccc2)c(=O)c1N=Nc1ccccc1O | – | –
COc1ccc(CN(C(=O)CSc2nnc(-c3ccccc3C)o2)c2ccc(F)cc2)cc1 | – | -6.4
Cc1ccccc1-c1noc(C(C)NC(=O)c2ccco2)n1 (stereo unspecified) | · | –
N#Cc1c(NCCCO)nc(-c2ccccc2)c2c1CCCC2 | – | –
CCN(C(=S)NC(=O)c1ccccc1Br)C1CCCCC1 | 12 | –
SMILES | KCNQ2 enhance | KCNQ2 block
CC(=O)c1ccc(S(=O)(=O)N2CCCc3ccccc32)cc1 | · | –
COc1cccc(C(=O)NC(C)c2ccc(-c3ccccc3)cc2)c1OC (stereo unspecified) | – | -5.96
O=C(NN=C1CCCC1)c1ccccc1OCc1ccc(Cl)cc1 | · | –
Cc1c(CCOC(=O)CC23CC4CC(CC(C4)C2)C3)sc[n+]1Cc1ccccc1 | – | -5.6
Cc1ccc(C(NC(=O)NC(C)c2ccccc2)C(Cl)(Cl)Cl)cc1F (stereo unspecified) | 17 | –
CN1CCc2c(sc(NC(=O)c3ccc4ccccc4c3)c2C(N)=O)C1 | · | –
O=C(Cc1ccccc1)NCc1ccc2c(c1)OCO2 | – | –
O=C(Nc1cccc(F)c1)c1ccc(Cn2cc([N+](=O)[O-])cn2)o1 | 5.5 | –
CC1(C)CCN2CCC(C)(C)c3c(O)ccc1c32 | · | –
CCn1c2ccc(C)cc2c2n[nH]c(=S)nc21 | – | –
Cc1cccc(COCC(Cc2ccccc2)N2CCN(C(=O)c3cc(Cl)cc(Cl)c3)CCC2=O)c1 (stereo unspecified) | · | –
COc1cc(NC(=S)NCCc2ccccc2)c(OC)cc1NC(=O)C(C)C | – | -5.8
COc1cc(N/N=C(\C)c2ccc(O)c(C)c2)nc(-c2ccccc2)n1 | · | –
CC12CC3CC(C)(C1)CC(C(=O)NCc1cccnc1)(C3)C2 | · | –
S=C(NCc1ccco1)N1CCN(c2ccccc2Cl)CC1 | – | -5.8
O=S(=O)(Nc1c(O)ccc2ccccc12)c1cccc2ccccc12 | – | –
CCC(=O)OCCNc1cc(Sc2nc3ccccc3s2)c2nonc2c1[N+](=O)[O-] | – | -7.54
Cc1ccc2c(C)c(C(=O)NCCN3CCOC3=O)oc2c1C | 5.47 | –
Cn1c(=O)c2c(nc(CN3CCN(C(c4ccccc4)c4ccccc4)CC3)n2CCCO)n(C)c1=O | · | –
Cc1ccc(Nc2nc(-c3ccc(C)cc3)c(CC(=O)O)s2)cc1 | – | –
CC(C)(C)C1CCC(=NNc2nc3ccccc3[nH]2)CC1 (stereo unspecified) | – | -5.8
CC(NC(=O)N(Cc1ccccc1)Cc1ccc2c(c1)OCO2)(C(F)(F)F)C(F)(F)F | · | –
CCOc1ccc(C(=O)N2CCN(c3cccc(C)c3C)CC2)cc1 | – | -5.81
CCOc1ccccc1NC(=O)c1cc(CC(C)C)oc1C | – | -6.2
CCOc1ccc(C(=O)Nc2cccc(C(=O)O)c2)cc1Cl | – | –
SMILES | KCNQ2 enhance | KCNQ2 block
Cc1ccc(C)c(OCC(=O)N/N=C/c2c(C)nn(-c3ccccc3)c2Cl)c1 | – | -7.42
O=C(Cn1sc2ccccc2c1=O)N1CCN(C(=O)c2ccco2)CC1 | – | –
CCN(CC)c1nc(C#N)nc(N(CC)CC)n1 | · | –
CC(C)Cc1nnc(NC(=O)CCS(=O)(=O)c2ccc(Cl)cc2)s1 | · | –
O=C(NN=C1CCCCCCCCCCC1)c1cccc(S(=O)(=O)N2CCOCC2)c1 | · | –
COc1cccc(C(=O)NC(C)c2cccc3ccccc23)c1OC (stereo unspecified) | · | –
CC(O)CNCCCOc1cccc(C(F)(F)F)c1 (stereo unspecified) | – | –
Cc1cc(Br)ccc1OCC(=O)N(Cc1nc(-c2ccccc2)no1)C(C)C | – | -6
CCN1CCSc2ccc(C(=O)NCc3ccccc3C)cc21 | · | –
COc1ccc(/C=N/Nc2ccc([N+](=O)[O-])cc2)cc1O | – | –
O=C(COn1nnc2ccc(Cl)cc21)NC12CC3CC(CC(C3)C1)C2 | – | -6.12
COc1cccc(C(=O)NN/C(C)=C/C(=O)C(F)(F)C(F)(F)C(F)(F)F)c1 | 8.5 | –
COc1cccc(CN(C)C(=O)c2cc(S(=O)(=O)N3CCN(c4ccccc4)CC3)ccc2Cl)c1 | – | -5.6
COc1ccc(-c2cc(C(F)(F)F)nc(N3CCN(Cc4ccccc4)CC3)n2)cc1OC | – | -5.6
Fc1ccc(CSc2nnc(-c3ccncc3)o2)cc1 | – | –
O=C(CCC1CCCCC1)N1CCN(Cc2ccc3c(c2)OCO3)CC1 | · | –
O=C(CN1C(=O)c2cccc3cccc(c23)C1=O)NCCN1CCOCC1 | · | –
N#C/C(=C/C=C/c1ccccc1)C(=O)Nc1ccccc1 | · | –
O=[N+]([O-])c1ccc(Nc2ccccc2)c2nonc12 | – | –
Cc1ccccc1-c1nc(CN2CCCC(C(=O)NCCCN3CCOCC3)C2)c(C)o1 (stereo unspecified) | – | –
COc1cc(CNc2ncc(-c3ccc(Cl)cc3)n2C)cc(OC)c1OC | · | –
S=C(NCc1ccco1)N1CCC(c2nc3ccccc3o2)CC1 | – | –
